Laboratory results taken from PubChem BioAssay AID1671192 (National Center for Advancing Translational Sciences (NCATS), 2021).
Records with an inconclusive call do not appear. Active and inactive are the calls of the source. The call rests on the fitted dose curve; in most records, active means well fitted curve in the direction sought with a large enough effect; inconclusive means small, poorly fitted or top-dose-only effect, or another doubt; inactive means no such curve, though single readings can be large or run the other way.

The molecules below were run against Polyunsaturated fatty acid lipoxygenase ALOX15 (Homo sapiens) (UniProt P16050) (assay: Counterscreen qHTS for inhibitors of human arachidonate 12S-lipoxygenase (ALOX12): ALOX15 Assay). Details: purified ALOX15 enzyme activity; series mostly up to 110 µM; activity change, negative = inhibition: at the top concentration.
Summary of the method: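 Purified human ALOX15 (15hLO-1) at 40 nM in 25 mM HEPES, 0.01% Triton X-100, pH 7.5, preincubated with compound 15 min at RT. Then 50 uM arachidonic acid for 30 min; hydroperoxide detected by Fe-xylenol orange as the 573/405 nm absorbance ratio.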
Further: 0% is about no effect.

Chain of Polyunsaturated fatty acid lipoxygenase ALOX15 (Homo sapiens) (P16050 whole entry, looked up): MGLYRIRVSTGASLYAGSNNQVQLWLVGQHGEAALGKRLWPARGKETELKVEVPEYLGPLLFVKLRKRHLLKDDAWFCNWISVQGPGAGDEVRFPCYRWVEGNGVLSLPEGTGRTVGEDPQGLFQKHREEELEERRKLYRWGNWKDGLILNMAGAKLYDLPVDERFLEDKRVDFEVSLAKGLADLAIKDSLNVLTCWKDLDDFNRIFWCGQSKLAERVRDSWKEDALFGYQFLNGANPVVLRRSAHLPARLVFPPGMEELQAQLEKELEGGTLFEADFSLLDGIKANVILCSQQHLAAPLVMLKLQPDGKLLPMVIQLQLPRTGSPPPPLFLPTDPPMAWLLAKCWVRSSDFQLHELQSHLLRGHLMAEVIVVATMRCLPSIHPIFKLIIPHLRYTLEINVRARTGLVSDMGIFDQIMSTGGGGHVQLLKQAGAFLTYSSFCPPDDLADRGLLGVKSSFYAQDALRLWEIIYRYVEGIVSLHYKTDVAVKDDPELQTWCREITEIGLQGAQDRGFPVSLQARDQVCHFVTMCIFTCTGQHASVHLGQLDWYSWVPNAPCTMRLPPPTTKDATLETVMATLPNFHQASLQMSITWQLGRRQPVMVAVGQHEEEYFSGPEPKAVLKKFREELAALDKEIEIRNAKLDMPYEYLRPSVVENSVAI

SMILES | activity change, negative = inhibition
CN1CC(=O)N(C2CCCNCC2)Cc2c1ncnc2N1CCN(c2ccccn2)CC1 (stereo not drawn) | -0.605% (inactive)
COc1cccc(N2C(=O)NC(=NC3CCCCC3)C23CCCN([S+](=O)([O-])c2cccs2)C3)c1 (stereo not drawn) | -28.6% (inactive)
COc1ccc(F)cc1-c1ccccc1C=O | -5.08% [at 146 µM] (inactive)
CN1CC(=O)N(C2CCNC2)Cc2c(NCCc3cccc(F)c3)ncnc21 (stereo not drawn) | -7.72% (inactive)
CCc1nc2c(c(-c3ccc(OC)cc3)n1)CN([S+](=O)([O-])c1c(C)noc1C)CC2 | -23.3% (inactive)
CCCC(=O)N1Cc2ccccc2CC2(CCN(Cc3ccccc3)CC2)C1 | -9.59% (inactive)
O=C(c1ccc(C(F)(F)F)cc1)N1CCC2(CC1)C(=NC1CCCCC1)NC(=O)N2c1cc(F)cc(F)c1 | -17% (inactive)
COc1ccccc1-c1cccc(CN)c1 | 18.8% [at 233 µM] (inactive)
O=C1NCc2ccccc2CC12CCN(Cc1ccnc3ccccc13)CC2 | -17.8% (inactive)
COc1cc(CN2CCCCC23Cc2ccccc2CNC3=O)ccc1F (stereo not drawn) | -15.7% (inactive)
COc1ccc(-c2nc(C3CC3)nc3c2CCN(C(=O)c2ccc(C(F)(F)F)cc2)CC3)cc1 | -0.0788% (inactive)
O=C(c1ccncc1)N1CCN(c2ccc(Cl)nn2)C(=O)C1 | -6.67% [at 146 µM] (inactive)
CCN1CCC2(Cc3ccccc3CN(C(=O)Cc3ccccc3)C2)C1 (stereo not drawn) | 3.4% (inactive)
O=C1NCc2ccccc2CC12CCN(Cc1cccc(OC(F)(F)F)c1)C2 (stereo not drawn) | 3% (inactive)
CCNc1ncnc2c1CN(C1CCCNCC1)C(=O)CN2C (stereo not drawn) | -7.53% [at 146 µM] (inactive)
CC(C)[S+](=O)([O-])N1CCN(c2ccc(Cl)nn2)C(=O)C1 | -25.2% [at 146 µM] (inactive)
CN1CC(=O)N(C2CCNC2)Cc2c(NC3CCN(Cc4ccccc4)CC3)ncnc21 (stereo not drawn) | -12.4% (inactive)
CN1CC(=O)N(C2CCNCC2)Cc2c(NCC3CCCCC3)ncnc21 | -28.9% (inactive)
CC(C)S(=O)(=O)N1CCC(c2nnc3n2CCNC3)CC1 | -25.9% [at 146 µM] (inactive)

SMILES | activity change, negative = inhibition
COc1ccc(-c2cc(C(=O)NC3CC3)c3c(C)nn(-c4ccccc4)c3n2)cc1 | -28.5% (inactive)
COc1cccc(N2C(=O)NC(=NC3CCCC3)C23CCN(Cc2ccsc2)C3)c1 (stereo not drawn) | -47.3% (inactive)
COc1ccc(CNc2ncnc3c2CN(C2CCNCC2)C(=O)CN3C)cc1 | -36.3% (inactive)
COCCNc1ncnc2c1CN(C1CCNCC1)C(=O)CN2C | -7.45% [at 146 µM] (inactive)
O=C(c1ccc2c(c1)OCO2)N1CCC2(CC1)C(=O)Nc1ccccc12 | 1.58% [at 146 µM] (inactive)
O=C1NCc2ccccc2CC12CCN(Cc1ccccc1Cl)C2 (stereo not drawn) | -25.7% [at 146 µM] (inactive)
CN1CC(=O)N(C2CCNCC2)Cc2c1ncnc2N1CCCC(O)C1 (stereo not drawn) | -20% (inactive)
CCc1ccc(CN2CCCC23Cc2ccccc2CNC3=O)cc1 (stereo not drawn) | 13.6% [at 146 µM] (inactive)
Fc1ccc(OC2CN(Cc3ccc(C(F)(F)F)cc3)C2)cc1F | -13% [at 146 µM] (inactive)
Fc1ccc(CN2CC(Oc3ccc4c(c3)OCO4)C2)cc1 | 6.88% [at 146 µM] (inactive)
COc1ccc(-c2nc(C3CC3)nc3c2CCN(Cc2ccc(C#N)cc2)CC3)cc1 | 29.1% (inactive)
COc1ccc(NCCN2CCCC2)cc1 | -46.2% [at 233 µM] (inactive)
COCCNC(=O)c1cc(C)nc2onc(C3CCNC3)c12 (stereo not drawn) | -0.291% [at 146 µM] (inactive)
NCc1cccc(-c2cc(C(F)(F)F)ccc2Cl)c1 | -3.31% [at 146 µM] (inactive)
CNC1CCCc2ccccc21 (stereo not drawn) | -22.1% [at 233 µM] (inactive)
CN1CC(=O)N(C2CCCNCC2)Cc2c1ncnc2N1CCC(N2CCCC2)CC1 (stereo not drawn) | 3.04% (inactive)
Cc1ccc(CN2CCCC23Cc2ccccc2CNC3=O)cc1 (stereo not drawn) | 8.05% [at 146 µM] (inactive)
CN1CCC(C(=O)N2CCCC3(Cc4ccccc4CN3C(=O)c3ccccc3)C2)CC1 (stereo not drawn) | -14.8% (inactive)
CN1CC(=O)N(C2CCCNCC2)Cc2c(NCCc3ccccc3F)ncnc21 (stereo not drawn) | -27.6% (inactive)
